Source: PubChem BioAssay AID504853 (Southern Research Specialized Biocontainment Screening …, 2011)
Measured potencies and affinities stand elsewhere. A number with no mark means an inactive call. The rule behind the calls is not given here.

Assay: HepG2 cell cytotoxicity, dose response, cytotoxicity control, set 3 (AID 504853)
Conditions: series mostly up to 50 µM; viability: at the top concentration

| Compound | viability [%] |
| --- | --- |
| Cc1nc(SCC(N)=O)[nH]c(=O)c1C | 104 |
| Cc1ccc(NC(=O)COC(=O)CCc2c[nH]c3ccccc23)cc1[N+](=O)[O-] | 99.5 |
| Cc1cc(=O)[nH]c(SCC(=O)NC2CCCCC2)n1 | 89.2 |
| Cc1nc(SCc2ccccc2Cl)[nH]c(=O)c1C | 107 |
| O=C(CSc1ccccn1)NC1CCCCC1 | 92.8 |
| O=C(CSc1nccc(=O)[nH]1)NC1CCCCC1 | 99.4 |
| Cc1cc(=O)[nH]c(=S)[nH]1 | 98.9 |
| CCOC1OC(=O)C(Cl)=C1Nc1ccccc1C (stereo unspecified) | 98.3 |
| O=C(CSc1ncccn1)NC1CCCCC1 | 97.8 |
| O=C(CSc1nc2c(c(=O)[nH]1)CCC2)NC1CCCCC1 | 99.8 |
| O=C(CSc1nc2c(c(=O)[nH]1)CCCC2)NC1CCCCC1 | 99.1 |
| Nc1cc(=O)[nH]c(SCC(=O)NC2CCCCC2)n1 | 99.6 |
| Cc1cnc(SCC(=O)NC2CCCCC2)[nH]c1=O | 108 |
| CC[N+](C)(CC)CCCCOc1ccc2c(c1)C(=O)c1cc(OCCCC[N+](C)(CC)CC)ccc1-2 | 83.8 |
| CCSc1nc(C)c(C)c(=O)[nH]1 | 99.4 |
| CC(C)CCNC(=O)CSc1nc2c(c(=O)[nH]1)CCC2 | 88.6 |
| Cc1cccc(/C=C/C(=O)c2ccc([N+](=O)[O-])o2)c1 | 98.6 |
| O=c1[nH]c(=S)[nH]c2ccccc12 | 99.8 |
| CC1CCN(C(=O)CSc2nc3ccccc3c(=O)[nH]2)CC1 | 99.3 |
| Cc1nc(SCC(=O)NC2CCCC2)[nH]c(=O)c1C | 107 |
| Cc1ccc(NC(=O)CSc2nc3ccccc3c(=O)[nH]2)cc1Cl | 96.8 |
| CCOC(=O)CSc1nc(C)c(C)c(=O)[nH]1 | 99.2 |
| COc1ccc(NC(=O)CSc2nc3ccccc3c(=O)[nH]2)cc1 | 105 |
| Cn1c(SCC(=O)NC2CCCCC2)nc2ccccc2c1=O | 101 |
| CN1CCC(NC(=O)CSc2nc3ccccc3c(=O)[nH]2)CC1 | 109 |
| CC1CCN(C(=O)C2CCN(c3nnc(-n4cccc4)s3)CC2)CC1 | 80.1 |
